Assay results published in the supplement of paper PMC10849652.
Of roughly 7,900 targets only a part is listed; those with a hit were picked by preference. About 0.6% of all pairs of compound and target were hits.

What was measured:
Experiment in all cases: log2 fold change, soluble protein after heating vs DMSO (PISA); higher = thermal stabilisation; K562 cells, 10 uM, 30 min; active = over 0.2 and 3.5 SD of the protein, either way, in both replicates (recomputed)
[1] = compound: C1=CC=C(C=C1)[C@H](COC2=CC3=C(C=C2)NC(=O)N3)NC(=O)C4=CC=CN(C4=O)CC5=CC(=C(C=C5)F)F
In short: (§1)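 K562 cells at 2×10^6 cells/mL were treated for 30 min with 10 μM compound, and aliquots were heated for 3 min over 48°C-58°C before pooling. Extraction used PBS with 0.5% NP-40 at 4°C, and soluble protein was the supernatant after 21,000xg for 90 min, measured by TMTpro 16plex LC-MS/MS with channel sums equalised. Thermal stability values, relative to control samples and from duplicates, are log2 fold changes.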

[2] = compound: CC1=C(SC2=C1C(=N[C@H](C3=NN=C(N32)C)CC(=O)N)C4=CC=C(C=C4)Cl)C
In short: as §1

[3] = compound: CC1=C2C(=CC=C1)N=C(N(C2=O)C3=CC=CC=C3C)CN4C=NC5=C(N=CN=C54)N
In short: as §1

[4] = compound: Cc1sc2c(c1C)C(c1ccc(Cl)cc1)=N[C@@H](CC(=O)OC(C)(C)C)c1nnc(C)n1-2
In short: as §1

[5] = compound: c1ccc([C@@H]2C[C@H]2NC2CCNCC2)cc1
In short: as §1

Measured: log2 fold change

ARFIP1 (UniProt P53367)
inactive: [1] 0.04 | [2] 0.042 | [3] 0.051 | [4] -0.065 | [5] -0.03

AGPAT5 (UniProt Q9NUQ2)
inactive: [1] -0.015 | [2] 0.064 | [3] 0.007 | [4] -0.008 | [5] -0.025

ALG3 (UniProt Q92685)
UniProt Q92685, sequence (Q92685 whole entry, looked up): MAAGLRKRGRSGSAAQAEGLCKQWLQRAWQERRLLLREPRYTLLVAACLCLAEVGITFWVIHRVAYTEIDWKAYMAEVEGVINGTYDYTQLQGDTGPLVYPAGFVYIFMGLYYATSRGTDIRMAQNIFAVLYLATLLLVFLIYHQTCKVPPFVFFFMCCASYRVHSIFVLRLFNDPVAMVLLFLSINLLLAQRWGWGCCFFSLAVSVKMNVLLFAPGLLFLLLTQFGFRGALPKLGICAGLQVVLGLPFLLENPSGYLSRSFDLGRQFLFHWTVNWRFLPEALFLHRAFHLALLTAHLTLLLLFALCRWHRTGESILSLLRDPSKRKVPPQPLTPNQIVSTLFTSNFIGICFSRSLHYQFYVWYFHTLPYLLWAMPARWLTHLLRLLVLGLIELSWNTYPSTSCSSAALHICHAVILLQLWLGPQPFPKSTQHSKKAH
inactive: [1] -0.061 | [2] 0.019 | [3] 0.072 | [4] 0.054 | [5] -0.026

BID isoform 2 (UniProt P55957)
UniProt P55957, sequence (P55957 whole entry, looked up): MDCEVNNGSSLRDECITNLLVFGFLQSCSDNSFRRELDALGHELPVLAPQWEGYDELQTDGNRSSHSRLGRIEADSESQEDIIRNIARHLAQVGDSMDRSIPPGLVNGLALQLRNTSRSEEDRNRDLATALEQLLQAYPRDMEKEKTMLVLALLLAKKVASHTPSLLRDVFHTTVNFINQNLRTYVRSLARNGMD
inactive: [1] -0.036 | [2] 0.059 | [3] 0.081 | [4] -0.076 | [5] -0.053

AP2A1 (UniProt O95782)
inactive: [1] -0.001 | [2] -0.021 | [3] -0.028 | [4] 0.047 | [5] -0.005

ADK (UniProt P55263)
inactive: [1] 0.026 | [2] 0.036 | [3] 0.154 | [4] -0.008 | [5] -0.057

ACAD9 (UniProt Q9H845)
inactive: [1] 0.012 | [2] 0.028 | [3] 0.031 | [4] 0.022 | [5] 0.009

BCAP29 isoform 2 (UniProt Q9UHQ4)
inactive: [1] -0.017 | [2] 0.029 | [3] 0.035 | [4] -0.008 | [5] 0.032

BPHL (UniProt Q86WA6)
UniProt Q86WA6, sequence (Q86WA6 whole entry, looked up): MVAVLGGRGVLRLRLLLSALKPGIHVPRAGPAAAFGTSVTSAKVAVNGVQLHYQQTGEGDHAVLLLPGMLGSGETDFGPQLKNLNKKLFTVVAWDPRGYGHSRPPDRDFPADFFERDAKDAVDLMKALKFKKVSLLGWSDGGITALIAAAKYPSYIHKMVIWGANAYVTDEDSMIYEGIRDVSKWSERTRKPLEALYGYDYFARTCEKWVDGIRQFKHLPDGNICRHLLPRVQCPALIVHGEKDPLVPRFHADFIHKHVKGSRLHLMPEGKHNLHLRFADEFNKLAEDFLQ
inactive: [1] -0.015 | [2] 0.052 | [3] 0.075 | [4] 0.136 | [5] -0.065

BCCIP isoform 2 (UniProt Q9P287)
UniProt Q9P287, sequence (Q9P287 whole entry, looked up): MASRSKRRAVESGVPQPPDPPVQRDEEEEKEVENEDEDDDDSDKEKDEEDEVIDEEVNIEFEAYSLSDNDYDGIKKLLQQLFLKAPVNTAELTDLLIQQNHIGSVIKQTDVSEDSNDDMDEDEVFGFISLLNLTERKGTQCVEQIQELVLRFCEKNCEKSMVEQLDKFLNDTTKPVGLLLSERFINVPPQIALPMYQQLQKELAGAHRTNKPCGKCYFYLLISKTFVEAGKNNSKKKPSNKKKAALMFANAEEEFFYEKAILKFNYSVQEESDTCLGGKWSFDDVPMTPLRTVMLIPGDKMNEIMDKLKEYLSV
inactive: [1] -0.031 | [2] 0.002 | [3] -0.001 | [4] -0.035 | [5] 0.014

ATAD3A isoform 2 (UniProt Q9NVI7)
UniProt Q9NVI7, sequence (Q9NVI7 whole entry, looked up): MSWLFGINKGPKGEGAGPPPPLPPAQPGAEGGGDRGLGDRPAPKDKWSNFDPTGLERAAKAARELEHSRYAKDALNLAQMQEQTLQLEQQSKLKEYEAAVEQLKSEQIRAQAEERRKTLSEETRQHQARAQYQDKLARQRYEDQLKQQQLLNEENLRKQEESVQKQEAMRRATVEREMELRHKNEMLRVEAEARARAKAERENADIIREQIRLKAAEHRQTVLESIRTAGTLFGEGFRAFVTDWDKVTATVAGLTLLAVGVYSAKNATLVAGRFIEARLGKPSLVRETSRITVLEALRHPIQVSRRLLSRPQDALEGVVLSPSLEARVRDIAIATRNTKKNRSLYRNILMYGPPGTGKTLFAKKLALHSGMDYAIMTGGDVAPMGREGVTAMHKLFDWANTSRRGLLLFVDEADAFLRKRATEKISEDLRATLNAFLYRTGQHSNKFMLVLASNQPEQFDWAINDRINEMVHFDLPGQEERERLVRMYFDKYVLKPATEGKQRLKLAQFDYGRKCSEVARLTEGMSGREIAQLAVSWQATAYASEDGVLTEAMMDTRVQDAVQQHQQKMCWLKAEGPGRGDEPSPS
inactive: [1] -0.019 | [2] -0.037 | [3] -0.052 | [4] 0.08 | [5] 0.054

BTAF1 (UniProt O14981)
UniProt O14981, sequence (O14981 whole entry, looked up): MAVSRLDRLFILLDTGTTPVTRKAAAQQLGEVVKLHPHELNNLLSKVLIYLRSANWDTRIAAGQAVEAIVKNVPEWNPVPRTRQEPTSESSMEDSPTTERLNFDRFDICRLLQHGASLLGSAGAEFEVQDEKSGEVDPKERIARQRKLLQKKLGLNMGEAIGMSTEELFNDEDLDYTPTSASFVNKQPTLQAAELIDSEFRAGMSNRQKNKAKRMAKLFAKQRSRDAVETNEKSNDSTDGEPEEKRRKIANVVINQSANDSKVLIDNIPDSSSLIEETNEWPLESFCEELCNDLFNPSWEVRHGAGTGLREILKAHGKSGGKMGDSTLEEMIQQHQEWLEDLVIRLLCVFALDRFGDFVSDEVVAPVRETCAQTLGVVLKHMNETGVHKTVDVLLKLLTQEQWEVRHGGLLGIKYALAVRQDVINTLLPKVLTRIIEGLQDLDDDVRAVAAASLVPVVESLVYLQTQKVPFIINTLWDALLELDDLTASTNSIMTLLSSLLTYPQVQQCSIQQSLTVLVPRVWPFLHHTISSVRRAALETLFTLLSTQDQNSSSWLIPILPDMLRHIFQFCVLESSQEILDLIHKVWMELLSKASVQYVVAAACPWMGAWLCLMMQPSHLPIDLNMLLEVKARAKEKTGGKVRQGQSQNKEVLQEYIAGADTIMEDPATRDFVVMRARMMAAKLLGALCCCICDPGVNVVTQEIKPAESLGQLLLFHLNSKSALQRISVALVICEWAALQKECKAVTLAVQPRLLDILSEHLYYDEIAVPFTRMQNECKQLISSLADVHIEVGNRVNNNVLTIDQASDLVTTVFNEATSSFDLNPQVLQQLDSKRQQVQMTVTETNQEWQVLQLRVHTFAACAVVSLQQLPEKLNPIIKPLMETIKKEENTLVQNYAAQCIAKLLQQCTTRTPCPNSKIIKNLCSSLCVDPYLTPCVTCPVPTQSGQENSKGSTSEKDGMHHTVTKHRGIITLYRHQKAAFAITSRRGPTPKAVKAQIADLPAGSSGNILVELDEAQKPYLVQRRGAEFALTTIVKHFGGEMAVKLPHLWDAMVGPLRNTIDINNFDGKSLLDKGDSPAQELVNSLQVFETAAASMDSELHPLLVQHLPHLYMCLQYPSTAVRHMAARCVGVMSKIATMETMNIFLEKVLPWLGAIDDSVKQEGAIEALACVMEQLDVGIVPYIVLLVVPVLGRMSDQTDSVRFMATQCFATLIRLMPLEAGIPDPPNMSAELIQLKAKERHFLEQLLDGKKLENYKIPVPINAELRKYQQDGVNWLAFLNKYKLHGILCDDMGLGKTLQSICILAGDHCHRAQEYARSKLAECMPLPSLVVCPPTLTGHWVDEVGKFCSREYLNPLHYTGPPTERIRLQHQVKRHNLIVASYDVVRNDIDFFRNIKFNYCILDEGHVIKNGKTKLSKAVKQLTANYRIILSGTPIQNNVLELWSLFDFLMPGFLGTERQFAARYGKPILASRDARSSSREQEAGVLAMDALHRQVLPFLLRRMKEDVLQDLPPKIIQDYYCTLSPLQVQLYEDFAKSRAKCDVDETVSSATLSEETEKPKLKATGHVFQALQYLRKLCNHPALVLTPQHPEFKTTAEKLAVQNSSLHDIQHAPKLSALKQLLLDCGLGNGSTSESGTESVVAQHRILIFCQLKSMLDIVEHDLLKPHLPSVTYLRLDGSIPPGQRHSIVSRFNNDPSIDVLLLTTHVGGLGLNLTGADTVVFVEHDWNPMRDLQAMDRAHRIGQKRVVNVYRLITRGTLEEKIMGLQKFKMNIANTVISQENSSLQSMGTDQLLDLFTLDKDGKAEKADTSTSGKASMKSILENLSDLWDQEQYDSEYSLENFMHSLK
inactive: [1] 0.051 | [2] -0.003 | [3] 0.124 | [4] 0.005 | [5] 0.055

AP2A2 isoform 2 (UniProt O94973)
inactive: [1] -0.021 | [2] -0.02 | [3] 0.04 | [4] 0.048 | [5] 0.028

AUP1 (UniProt Q9Y679)
inactive: [1] -0.044 | [2] 0.053 | [3] 0.028 | [4] -0.074 | [5] -0.051

AURKA (UniProt O14965)
UniProt O14965, sequence (O14965 whole entry, looked up): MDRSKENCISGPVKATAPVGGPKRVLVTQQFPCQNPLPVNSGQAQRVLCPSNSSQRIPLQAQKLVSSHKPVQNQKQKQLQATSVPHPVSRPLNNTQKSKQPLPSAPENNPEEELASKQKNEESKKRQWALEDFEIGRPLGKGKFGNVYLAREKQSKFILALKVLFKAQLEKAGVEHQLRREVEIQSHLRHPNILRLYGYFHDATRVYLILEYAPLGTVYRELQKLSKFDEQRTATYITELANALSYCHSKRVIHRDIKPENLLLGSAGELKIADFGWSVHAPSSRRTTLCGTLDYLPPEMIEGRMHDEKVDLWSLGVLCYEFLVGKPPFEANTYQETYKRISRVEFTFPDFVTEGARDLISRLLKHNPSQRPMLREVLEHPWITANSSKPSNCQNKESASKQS
inactive: [1] 0 | [2] 0.148 | [3] 0.018 | [4] 0.009 | [5] -0.038

BYSL (UniProt Q13895)
inactive: [1] 0.001 | [2] -0.085 | [3] -0.09 | [4] 0.02 | [5] -0.042

AK6 (UniProt Q9Y3D8)
inactive: [1] -0.043 | [2] 0.042 | [3] 0.2 | [4] -0.014 | [5] -0.008

ATAD3B (UniProt Q5T9A4)
UniProt Q5T9A4, sequence (Q5T9A4 whole entry, looked up): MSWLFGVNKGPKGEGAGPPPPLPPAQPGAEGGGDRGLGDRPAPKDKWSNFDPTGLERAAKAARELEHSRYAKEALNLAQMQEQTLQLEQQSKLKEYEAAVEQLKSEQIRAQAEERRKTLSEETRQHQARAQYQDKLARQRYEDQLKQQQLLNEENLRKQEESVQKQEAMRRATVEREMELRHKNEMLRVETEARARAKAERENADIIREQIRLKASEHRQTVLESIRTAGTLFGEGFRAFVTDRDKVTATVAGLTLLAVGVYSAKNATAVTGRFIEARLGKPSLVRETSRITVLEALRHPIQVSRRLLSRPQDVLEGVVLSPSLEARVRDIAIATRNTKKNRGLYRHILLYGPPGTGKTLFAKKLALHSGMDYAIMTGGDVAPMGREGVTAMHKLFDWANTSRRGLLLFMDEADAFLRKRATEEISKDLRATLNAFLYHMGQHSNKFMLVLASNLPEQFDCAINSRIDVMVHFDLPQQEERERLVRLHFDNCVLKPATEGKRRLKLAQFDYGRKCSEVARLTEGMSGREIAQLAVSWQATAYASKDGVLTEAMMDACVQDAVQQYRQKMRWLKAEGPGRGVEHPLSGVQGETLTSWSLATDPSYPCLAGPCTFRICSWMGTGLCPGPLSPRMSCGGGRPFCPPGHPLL
inactive: [1] -0.02 | [2] -0.023 | [3] -0.055 | [4] 0.123 | [5] 0.025

ATP6V1F isoform 2 (UniProt Q16864)
inactive: [1] 0.015 | [2] -0.144 | [3] -0.138 | [4] -0.126 | [5] 0.02

BLVRB (UniProt P30043)
UniProt P30043, sequence (P30043 whole entry, looked up): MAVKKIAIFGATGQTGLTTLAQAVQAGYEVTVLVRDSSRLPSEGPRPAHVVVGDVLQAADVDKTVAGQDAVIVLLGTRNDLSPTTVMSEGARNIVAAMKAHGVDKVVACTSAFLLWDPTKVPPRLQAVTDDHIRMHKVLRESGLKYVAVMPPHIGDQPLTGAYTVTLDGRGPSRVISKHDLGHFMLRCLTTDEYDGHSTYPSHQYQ
inactive: [1] -0.029 | [2] 0.027 | [3] -0.01 | [4] -0.006 | [5] 0.013

BAP1 (UniProt Q92560)
inactive: [1] -0.226 | [2] -0.123 | [3] -0.156 | [4] 0.066 | [5] -0.037

BRD8 (UniProt Q9H0E9)
inactive: [1] 0.027 | [2] -0.009 | [3] 0.023 | [4] 0.009 | [5] 0.021

AGO1 (UniProt Q9UL18)
inactive: [1] -0.05 | [2] -0.066 | [3] -0.114 | [4] -0.016 | [5] 0.05

ACP1 (UniProt P24666)
inactive: [1] -0.058 | [2] -0.026 | [3] 0.184 | [4] -0.041 | [5] -0.416
